# “And” between values parts separate entries of the source, which are not always exact repeats. Equal values may be shown once. Records with an inconclusive call do not appear. The source made the active and inactive calls. Unless noted, calls follow the shape of the dose curve; as a rule, active = well fitted curve in either direction with a large enough effect (not every such curve was filed as active); inconclusive = small, poorly fitted or top-dose-only effect, or another doubt; inactive = flat fitted curve, though single readings scatter.
# What was measured:
# [1] = molecular target: Lysosomal acid glucosylceramidase (Homo sapiens) (UniProt P04062); test: Glucocerebrosidase-p2 (AID 348; in the data active = potency below about 10 µM; also: potency is read from the fitted curve at half-maximal effect); settings: purified GBA, blue fluorogenic substrate, 40 min
# Lysosomal acid glucosylceramidase (Homo sapiens), sequence (P04062 whole entry, looked up): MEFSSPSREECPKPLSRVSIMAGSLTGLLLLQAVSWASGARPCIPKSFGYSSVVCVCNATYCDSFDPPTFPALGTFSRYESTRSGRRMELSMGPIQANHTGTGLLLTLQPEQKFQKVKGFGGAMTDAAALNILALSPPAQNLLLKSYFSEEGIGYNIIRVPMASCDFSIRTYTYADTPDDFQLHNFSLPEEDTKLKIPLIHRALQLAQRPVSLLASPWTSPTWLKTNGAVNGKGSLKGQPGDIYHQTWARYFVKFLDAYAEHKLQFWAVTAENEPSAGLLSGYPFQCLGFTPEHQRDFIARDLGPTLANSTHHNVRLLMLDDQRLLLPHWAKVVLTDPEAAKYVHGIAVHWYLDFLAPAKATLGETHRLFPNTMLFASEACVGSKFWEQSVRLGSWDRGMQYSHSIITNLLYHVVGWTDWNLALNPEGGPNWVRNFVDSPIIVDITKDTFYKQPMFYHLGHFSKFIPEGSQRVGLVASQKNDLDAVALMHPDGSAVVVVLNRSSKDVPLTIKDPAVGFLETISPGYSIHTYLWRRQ
# How it was run: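 Compounds titrated from 0.6 nM upwards against 0.2 nM enzyme in pH 5.9 citric acid/KH2PO4, taurocholate, tween-20; blue fluorogenic substrate 80 uM, 40 min room temperature, stopped and read Ex 365/Em 440 for AC50.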
# [2] = AP1 Signaling Pathway (AID 357); settings: ME-180 AP-1-bla reporter, EGF-induced, beta-lactamase ratio, 5 h; also: % is scaled to controls: 0 for no effect and ±100 for the full control effect
# How it was run: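 Titration-series screen for positive or negative modulators of EC50 EGF-induced signaling in ME-180 cells carrying an AP-1-driven beta-lactamase reporter. After 5 hours at 37 degrees Celsius, CCF4 460nm/530nm emission ratio gave %Activity; AC50 values derived.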
# [3] = NFAT Signaling Pathway (AID 444); settings: Jurkat NFAT-bla M1, carbachol, beta-lactamase ratio, 5 h;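 also: carbachol stimulus at about its EC50 of 1 µM final; % is scaled to controls: 0 for no effect and ±100 for the full control effect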
# How it was run: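 Jurkat cells with NFAT-driven β-lactamase reporter and co-expressed M1 receptor, stimulated with carbachol (final 1 uM, ~EC50), compound titration, 5 h at 37 °C. CCF4 loaded 1 h at RT; 460/530 nm ratio gave %activity and AC50.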
# [4] = Stat Signaling Pathway (AID 446); settings: ME-180 SIE beta-lactamase reporter, IL-6 stimulated, 5 h;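 also: ME-180 cervical cancer cells given 40 pM IL-6 alongside compound; SIE-controlled beta-lactamase reporter measured as 460/530 nm FRET emission ratio; % is scaled to controls: 0 for no effect and ±100 for the full control effect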
# How it was run: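 Reporter line: ME-180 cervical carcinoma, SIE-beta-lactamase. Treatment: compound with 40 pM IL-6, 5 hrs, 37 C, in low-serum OPTI-MEM with 10 mM HEPES pH 7.3. Detection: 460/530 nm fluorescence.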
# [5] = molecular target: Glucocorticoid receptor (Homo sapiens) (UniProt P04150); test: GR-GFP Redistribution (AID 450;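 active = compounds whose dose series gives a full or clear partial fitted curve of increased nuclear translocation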; also: potency is read from the fitted curve at half-maximal effect); settings: U2OS GR-GFP nuclear translocation, laser cytometry, 2 h
# Glucocorticoid receptor (Homo sapiens), sequence (P04150 whole entry, looked up, the tested form may be a part): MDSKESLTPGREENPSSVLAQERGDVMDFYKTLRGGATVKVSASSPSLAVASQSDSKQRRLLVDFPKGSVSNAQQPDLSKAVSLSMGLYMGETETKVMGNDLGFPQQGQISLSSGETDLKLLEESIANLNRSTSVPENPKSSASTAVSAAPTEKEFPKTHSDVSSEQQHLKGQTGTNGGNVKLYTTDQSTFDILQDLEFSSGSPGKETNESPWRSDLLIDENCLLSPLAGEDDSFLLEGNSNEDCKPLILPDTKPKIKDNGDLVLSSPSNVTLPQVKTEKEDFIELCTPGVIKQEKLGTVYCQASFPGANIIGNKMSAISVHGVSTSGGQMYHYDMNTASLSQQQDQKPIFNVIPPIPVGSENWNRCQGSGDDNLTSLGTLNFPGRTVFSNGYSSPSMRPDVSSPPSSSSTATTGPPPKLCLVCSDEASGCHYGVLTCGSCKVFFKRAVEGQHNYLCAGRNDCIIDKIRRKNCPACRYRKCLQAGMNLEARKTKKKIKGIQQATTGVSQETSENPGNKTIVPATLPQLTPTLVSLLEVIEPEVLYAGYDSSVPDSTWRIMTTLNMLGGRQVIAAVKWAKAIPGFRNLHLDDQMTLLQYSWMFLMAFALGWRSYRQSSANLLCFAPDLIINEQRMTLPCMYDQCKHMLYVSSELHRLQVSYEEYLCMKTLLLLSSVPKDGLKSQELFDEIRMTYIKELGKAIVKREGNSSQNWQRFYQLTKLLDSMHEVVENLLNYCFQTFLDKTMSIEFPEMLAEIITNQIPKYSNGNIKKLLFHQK
# [6] = molecular target: Glucocorticoid receptor (Homo sapiens) (UniProt P04150); test: GR-EFC Redistribution (AID 451; calls by dose curve; also: potency is read from the fitted curve at half-maximal effect); settings: CHO-K1 GR-EFC translocation, beta-gal luminescence, 2 h
# How it was run: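 CHO-K1 cells expressing nuclear EA and GR-ED fragments of b-gal; compounds titrated up to 46 uM final, 2 h at 37 C. GR nuclear translocation read as complemented b-gal luminescence after 1 h RT detection.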
# [7] = molecular target: Mitogen-activated protein kinase 10 (Mus musculus) (UniProt Q61831); test: JNK3 AlphaScreen Assay (AID 530);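 also: kinase came from lysate of stimulated human HepG2 cells; signal reports phosphorylation of biotinylated GST-cJun 1-79 at Ser73 with 10 µM ATP; % is scaled to controls: 0 for no effect and ±100 for the full control effect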
# How it was run: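 Pre-activated (IL-1β/TNFα) JNK3 in HepG2 lysates phosphorylates biotin-GST-cJun(1-79), 10 uM ATP; anti-phospho-cJun(Ser73) AlphaScreen read at room temperature, pH 7.6 Tris buffer. Compounds pre-incubated 15 min as titrations.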
# [8] = molecular target: 3',5'-cyclic-AMP phosphodiesterase 4B (Homo sapiens) (UniProt Q07343); test: qHTS Assay for Inhibitors of PDE-IV (AID 607; active = well fitted activation curve with a large enough effect in the main read-out, with a control signal flat, not every such curve was filed as active; also: % of control where 0% means no effect)
# 3',5'-cyclic-AMP phosphodiesterase 4B (Homo sapiens), sequence (Q07343 whole entry, looked up): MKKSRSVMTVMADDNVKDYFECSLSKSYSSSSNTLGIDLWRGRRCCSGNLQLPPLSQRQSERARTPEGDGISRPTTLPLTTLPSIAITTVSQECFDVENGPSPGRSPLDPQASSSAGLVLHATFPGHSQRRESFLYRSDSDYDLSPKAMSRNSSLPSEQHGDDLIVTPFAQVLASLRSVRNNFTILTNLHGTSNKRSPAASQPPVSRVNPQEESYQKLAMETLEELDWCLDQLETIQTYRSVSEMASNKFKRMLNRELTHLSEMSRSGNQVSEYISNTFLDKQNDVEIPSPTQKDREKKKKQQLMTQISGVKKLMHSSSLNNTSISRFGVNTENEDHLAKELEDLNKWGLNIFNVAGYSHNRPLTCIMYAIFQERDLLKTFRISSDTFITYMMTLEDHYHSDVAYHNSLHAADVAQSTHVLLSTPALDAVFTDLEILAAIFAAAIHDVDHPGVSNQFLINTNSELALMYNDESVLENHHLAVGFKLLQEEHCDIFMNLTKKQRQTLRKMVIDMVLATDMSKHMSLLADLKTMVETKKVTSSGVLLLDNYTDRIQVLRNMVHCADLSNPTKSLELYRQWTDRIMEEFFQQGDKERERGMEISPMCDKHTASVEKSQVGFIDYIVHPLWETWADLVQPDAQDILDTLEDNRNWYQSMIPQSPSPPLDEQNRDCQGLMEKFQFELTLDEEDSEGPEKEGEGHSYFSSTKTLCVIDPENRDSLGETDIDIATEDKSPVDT
# How it was run: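 Cell-based read-out of cAMP via a modified cyclic nucleotide-gated channel and membrane potential dye (535/590 nm) in HEK293 cells expressing PDE4 endogenously. Compounds tested up to 22.9 uM final; 100 uM RO 20-1724 reference.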
# [9] = molecular target: Guanine nucleotide-binding protein G(i) subunit alpha-1 (Homo sapiens) (UniProt P63096); test: qHTS Assay for Inhibitors of RGS12 GoLoco Motif Activity (Green Fluorophore) (AID 879; active = well fitted curve in the direction sought with a large enough effect; an effect the other way counts as inactive or inconclusive;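 also: 0% = labeled peptide with Gαi1 and full inhibition = labeled peptide alone without protein; negative values mean loss of peptide binding seen as reduced polarization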)
# Guanine nucleotide-binding protein G(i) subunit alpha-1 (Homo sapiens), sequence (P63096 whole entry, looked up): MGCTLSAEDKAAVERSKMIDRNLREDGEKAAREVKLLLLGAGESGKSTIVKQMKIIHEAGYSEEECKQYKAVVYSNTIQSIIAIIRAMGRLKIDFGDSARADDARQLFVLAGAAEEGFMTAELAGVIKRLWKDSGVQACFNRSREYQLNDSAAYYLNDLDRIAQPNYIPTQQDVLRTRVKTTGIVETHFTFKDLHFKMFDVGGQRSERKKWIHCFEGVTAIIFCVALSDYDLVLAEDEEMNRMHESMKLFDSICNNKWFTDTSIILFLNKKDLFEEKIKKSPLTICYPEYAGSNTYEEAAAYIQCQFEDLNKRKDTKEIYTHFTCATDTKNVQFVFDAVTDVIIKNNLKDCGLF
# How it was run: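 Fluorescence polarization assay: 50 nM Gαi1 with 10 nM FITC-labeled RGS12 GoLoco peptide in 10 mM Tris pH 7.5, 150 mM NaCl, 0.1 mM GDP, 0.05% NP40, 10 min at room temperature with compound.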
# [10] = molecular target: Pyruvate kinase (Leishmania mexicana) (UniProt Q27686); test: qHTS Validation Assay for Inhibitors of Leishmania Mexicana Pyruvate Kinase (AID 945; active = well fitted curve in the direction sought with a large enough effect; an effect the other way counts as inactive or inconclusive;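 also: 0% = DMSO only neutral control wells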)
# Pyruvate kinase (Leishmania mexicana), sequence (Q27686 2-499 E452W): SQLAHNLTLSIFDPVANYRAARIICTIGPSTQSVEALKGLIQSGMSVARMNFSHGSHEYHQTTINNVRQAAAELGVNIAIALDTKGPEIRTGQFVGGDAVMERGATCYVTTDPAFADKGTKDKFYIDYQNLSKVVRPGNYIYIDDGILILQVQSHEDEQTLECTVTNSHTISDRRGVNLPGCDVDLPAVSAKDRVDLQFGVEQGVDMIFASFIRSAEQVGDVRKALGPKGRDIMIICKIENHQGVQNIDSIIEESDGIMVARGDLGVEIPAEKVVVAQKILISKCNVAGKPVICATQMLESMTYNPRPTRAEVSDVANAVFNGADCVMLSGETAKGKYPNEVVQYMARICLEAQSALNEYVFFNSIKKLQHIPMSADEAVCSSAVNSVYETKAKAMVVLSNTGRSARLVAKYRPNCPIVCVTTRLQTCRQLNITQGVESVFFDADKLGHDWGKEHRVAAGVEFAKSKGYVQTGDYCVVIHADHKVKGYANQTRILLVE
# How it was run: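 Eight-point qHTS titrations in triplicate, data normalized to DMSO neutral control. Reaction: 0.2 nM LmPYK E451W mutant, 0.5 mM PEP, 0.1 mM ADP, 7 mM MgCl2, pH 7.2, one hour at room temperature; luminescent ATP detection.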
# [11] = molecular target: Pyruvate kinase PKM (Homo sapiens) (UniProt P14618); test: qHTS Assay for Activators of Human Muscle Pyruvate Kinase (AID 954; active = well fitted curve in the direction sought with a large enough effect, not every such curve was filed as active;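 also: 0% = uninhibited enzyme and -100% = no enzyme or full thiadiazolimine inhibition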)
# Pyruvate kinase PKM (Homo sapiens), sequence (P14618 whole entry, looked up): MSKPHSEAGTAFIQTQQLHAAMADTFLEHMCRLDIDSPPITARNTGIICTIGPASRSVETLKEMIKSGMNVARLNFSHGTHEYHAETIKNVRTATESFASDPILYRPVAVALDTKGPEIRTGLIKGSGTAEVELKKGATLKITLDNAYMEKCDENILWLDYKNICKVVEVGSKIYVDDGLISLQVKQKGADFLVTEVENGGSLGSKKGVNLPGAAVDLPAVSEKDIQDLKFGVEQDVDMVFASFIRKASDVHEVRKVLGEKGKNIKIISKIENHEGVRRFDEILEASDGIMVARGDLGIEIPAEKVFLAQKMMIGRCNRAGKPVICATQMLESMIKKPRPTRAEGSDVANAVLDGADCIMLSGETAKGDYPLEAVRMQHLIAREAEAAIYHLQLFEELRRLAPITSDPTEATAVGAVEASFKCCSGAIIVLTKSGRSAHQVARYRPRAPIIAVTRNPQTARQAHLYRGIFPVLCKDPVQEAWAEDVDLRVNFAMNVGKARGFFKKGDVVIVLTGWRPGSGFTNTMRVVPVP
# How it was run: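 Human PKM2 activity is measured as ATP generation, detected by luciferase-coupled luminescence. The enzyme (0.1 nM) acts on 0.5 mM PEP and 0.1 mM ADP for 1 h at ambient temperature; data are normalized to uninhibited and full-inhibition wells.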
# [12] = molecular target: alpha-glucosidase (Oryza sativa, rice) (UniProt Q653V4); test: Counterscreen for Glucocerebrosidase Inhibitors: qHTS Assay for Rice alpha-Glucosidase at pH 5.0 (AID 997; active = well fitted curve in the direction sought with a large enough effect; an effect the other way counts as inactive or inconclusive;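 also: 0% = full activity with enzyme and -100% = basal without enzyme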)
# How it was run: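 Rice alpha-glucosidase (4 nM final) with 400 uM 4-methylumbelliferyl-alpha-D-glucopyranoside in citrate buffer pH 5.0, 20 min at room temperature, stopped at pH 10; fluorescence 365/440 nm, compounds 0.7 nM–77 uM, AC50 from Hill fits.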
# [13] = qHTS Assay for Lipid Storage Modulators (AID 1519; calls by dose curve); settings: Drosophila S3 cells, BODIPY lipid droplet/cell ratio, laser cytometry, cells loaded with oleic acid
# How it was run: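 Cells seeded at 5,000 per well were treated with compounds over a concentration series and loaded with oleic acid (400 uM, as added). Lipid droplet fluorescence (488 nm excitation, 500-530 nm channel) was read by laser-scanning cytometry and normalized to 20 uM Triacsin C.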
# [14] = molecular target: Ubiquitin carboxyl-terminal hydrolase 1 (Homo sapiens) (UniProt O94782); test: Inhibitors of USP1/UAF1: Pilot qHTS (AID 504865; active = well fitted curve in the direction sought with a large enough effect; an effect the other way counts as inactive or inconclusive;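 also: rhodamine fluorescence freed from ubiquitin-rhodamine substrate followed over time; top concentration of the series differs between compounds; % is scaled to controls: 0 for no effect and ±100 for the full control effect; nearly all actives have a fitted effect of over 35% in size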)
# Ubiquitin carboxyl-terminal hydrolase 1 (Homo sapiens), sequence (O94782 whole entry, looked up): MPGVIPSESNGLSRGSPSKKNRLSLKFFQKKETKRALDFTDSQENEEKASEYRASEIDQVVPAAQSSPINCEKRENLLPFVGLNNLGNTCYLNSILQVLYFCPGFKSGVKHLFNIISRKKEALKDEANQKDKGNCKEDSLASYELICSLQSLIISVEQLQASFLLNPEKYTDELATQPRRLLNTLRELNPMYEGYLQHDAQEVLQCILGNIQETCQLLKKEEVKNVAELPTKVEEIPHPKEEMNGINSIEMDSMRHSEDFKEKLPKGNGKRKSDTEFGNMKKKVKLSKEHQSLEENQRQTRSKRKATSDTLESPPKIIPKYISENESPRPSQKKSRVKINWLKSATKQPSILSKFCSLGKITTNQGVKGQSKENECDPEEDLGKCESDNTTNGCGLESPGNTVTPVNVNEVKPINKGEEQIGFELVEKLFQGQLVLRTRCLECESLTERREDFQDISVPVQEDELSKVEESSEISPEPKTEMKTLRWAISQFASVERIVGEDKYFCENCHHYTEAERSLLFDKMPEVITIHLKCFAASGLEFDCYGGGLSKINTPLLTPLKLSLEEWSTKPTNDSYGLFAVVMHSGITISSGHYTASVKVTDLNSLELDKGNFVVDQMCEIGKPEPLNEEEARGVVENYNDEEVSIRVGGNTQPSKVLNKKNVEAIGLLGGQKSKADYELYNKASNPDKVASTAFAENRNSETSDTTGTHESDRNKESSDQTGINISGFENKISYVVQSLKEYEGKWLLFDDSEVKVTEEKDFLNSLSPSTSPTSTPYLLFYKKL
# How it was run: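 Kinetic fluorescence assay: 1nM USP1/UAF1, 15 min compound preincubation, then 150nM Ub-Rho; 480/540 nm.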
# [15] = molecular target: DNA dC->dU-editing enzyme APOBEC-3G (Homo sapiens) (UniProt Q9HC16); test: qHTS for inhibitors of Vif-A3G interactions: Validation (AID 588379; active = well fitted curve in the direction sought with a large enough effect; an effect the other way counts as inactive or inconclusive; also: 0% is about no effect)
# DNA dC->dU-editing enzyme APOBEC-3G (Homo sapiens), sequence (Q9HC16 whole entry, looked up): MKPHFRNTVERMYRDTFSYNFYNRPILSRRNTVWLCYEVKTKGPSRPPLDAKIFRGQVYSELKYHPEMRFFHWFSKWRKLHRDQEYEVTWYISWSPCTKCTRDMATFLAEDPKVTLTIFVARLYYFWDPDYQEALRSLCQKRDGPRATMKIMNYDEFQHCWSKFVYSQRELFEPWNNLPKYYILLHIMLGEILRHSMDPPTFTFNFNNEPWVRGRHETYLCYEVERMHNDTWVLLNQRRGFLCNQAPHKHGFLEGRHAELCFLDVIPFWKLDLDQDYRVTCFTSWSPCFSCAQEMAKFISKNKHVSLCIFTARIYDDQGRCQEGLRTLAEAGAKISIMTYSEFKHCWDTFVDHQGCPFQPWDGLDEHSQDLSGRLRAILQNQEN
# How it was run: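 HeLa cells stably expressing Vif and A3G-eYFP, 700 cells/well, incubated overnight at 37 deg C, then exposed to compound overnight at 37 deg C. Inhibition of Vif-mediated degradation read as increased yellow fluorescence (Ex 488/Em 500-530) by laser-scanning cytometry.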
# [16] = system: Zika virus NS2B-NS3 protease; test: Primary screen GU AMC qHTS for Zika virus inhibitors (AID 1347154; active = well fitted curve in the direction sought with a large enough effect; an effect the other way counts as inactive or inconclusive;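 also: 0% = no-inhibitor control and -100% = no-enzyme control; nearly all actives have a fitted effect of over 70% in size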)
# How it was run: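 Unlinked Zika NS2B hydrophilic domain–NS3 protease complex at 25 nM in 10 mM Tris-HCl pH 8.0, 0.01% Tween 20, with an AMC peptide substrate. Fluorescence change (340/450 nm) over 15 min at room temperature, normalized to controls, fitted to 4-parameter Hill.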
# [17] = Confirmatory qHTS for small molecule stabilizers of the endoplasmic reticulum resident proteome: Secreted ER Calcium Modulated Protein (SERCaMP) assay (AID 1508628; active = well fitted curve in the direction sought with a large enough effect; an effect the other way counts as inactive or inconclusive; also: potency is read from the fitted curve at half-maximal effect; nearly all actives have a fitted effect of over 40% in size)
# How it was run: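 SH-SY5Y cells stably expressing GLuc-SERCaMP, treated 16 h with compound (primary 1.53, 7.67, 38.3 uM; confirmation 11 concentrations, up to 76.6 uM), then 100 nM thapsigargin for 4 h. Secreted Gaussia luciferase in medium read by coelenterazine luminescence.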
smiles,measurement,setting,value
CN(C)C/C=C(\c1ccc(Br)cc1)c1cccnc1,Potency,[1],> 11.4 µM (inactive)
same,"activity change, negative = inhibition",[2]; at 7.69 µM (top of the series),5.82% (inactive)
same,"activity change, negative = inhibition",[2]; at 17.2 µM (top of the series),4.78% (inactive)
same,"activity change, negative = inhibition",[2]; at 38 µM (top of the series),14.9% (inactive)
same,"activity change, negative = inhibition",[3]; at 7.69 µM (top of the series),-7.27% (inactive)
same,"activity change, negative = inhibition",[3]; at 17.2 µM (top of the series),-12.7% (inactive)
same,"activity, negative = inhibition",[4]; at 7.69 µM (top of the series),3.29% (inactive)
same,"activity, negative = inhibition",[4]; at 17.2 µM (top of the series),7.82% (inactive)
same,"activity, negative = inhibition",[4]; at 38 µM (top of the series),-15.8% (inactive)
same,Potency,[5],> 46 µM (inactive) and > 20.6 µM (inactive)
same,Potency,[6],> 46 µM (inactive) and > 20.6 µM (inactive) and > 9.22 µM (inactive)
same,Potency,[7],inactive
same,Potency,[8],inactive
same,outcome,[9],inactive
same,Potency,[10],inactive
same,outcome,[11],inactive
same,outcome,[12],inactive
same,"activity change, negative = inhibition",[13]; at 25.7 µM (top of the series),-2.94% (inactive)
same,max response,[13]; measured here: cell count channel max response,-7.55%
same,max response,[13]; measured here: lipid channel max response,-11.6%
same,Potency,[14],inactive
same,Potency,[15],inactive
same,Potency,[16],inactive
same,Potency,[17],44.7 µM (active)

# — PubChem BioAssay (NCATS)
